Measurements reported in ChEMBL document CHEMBL3988442, “University of Dundee, Small-Polar-MMV Screening Library” (2021).
For some assays here: Potency and affinity values are given separately.

Key:
Set-up in all cases: scale not given: direction of the effect not stated beside the values
[1] = target: Protein translocase subunit SecA (Escherichia coli (strain K12)) (UniProt P10408); assay: Assay to Identify E. coli SecA ATPase Inhibitors; assay type: functional; conditions: 30 µM
[2] = target: T1, Ubiquitin-activating enzyme e1, putative (Leishmania donovani (strain BPK282A1)) (UniProt E9BSI1); assay: Leishmania donovani Ubiquitin Activating Enzyme (LdE1); assay type: functional; conditions: 30 µM
T1 sequence (whole entry): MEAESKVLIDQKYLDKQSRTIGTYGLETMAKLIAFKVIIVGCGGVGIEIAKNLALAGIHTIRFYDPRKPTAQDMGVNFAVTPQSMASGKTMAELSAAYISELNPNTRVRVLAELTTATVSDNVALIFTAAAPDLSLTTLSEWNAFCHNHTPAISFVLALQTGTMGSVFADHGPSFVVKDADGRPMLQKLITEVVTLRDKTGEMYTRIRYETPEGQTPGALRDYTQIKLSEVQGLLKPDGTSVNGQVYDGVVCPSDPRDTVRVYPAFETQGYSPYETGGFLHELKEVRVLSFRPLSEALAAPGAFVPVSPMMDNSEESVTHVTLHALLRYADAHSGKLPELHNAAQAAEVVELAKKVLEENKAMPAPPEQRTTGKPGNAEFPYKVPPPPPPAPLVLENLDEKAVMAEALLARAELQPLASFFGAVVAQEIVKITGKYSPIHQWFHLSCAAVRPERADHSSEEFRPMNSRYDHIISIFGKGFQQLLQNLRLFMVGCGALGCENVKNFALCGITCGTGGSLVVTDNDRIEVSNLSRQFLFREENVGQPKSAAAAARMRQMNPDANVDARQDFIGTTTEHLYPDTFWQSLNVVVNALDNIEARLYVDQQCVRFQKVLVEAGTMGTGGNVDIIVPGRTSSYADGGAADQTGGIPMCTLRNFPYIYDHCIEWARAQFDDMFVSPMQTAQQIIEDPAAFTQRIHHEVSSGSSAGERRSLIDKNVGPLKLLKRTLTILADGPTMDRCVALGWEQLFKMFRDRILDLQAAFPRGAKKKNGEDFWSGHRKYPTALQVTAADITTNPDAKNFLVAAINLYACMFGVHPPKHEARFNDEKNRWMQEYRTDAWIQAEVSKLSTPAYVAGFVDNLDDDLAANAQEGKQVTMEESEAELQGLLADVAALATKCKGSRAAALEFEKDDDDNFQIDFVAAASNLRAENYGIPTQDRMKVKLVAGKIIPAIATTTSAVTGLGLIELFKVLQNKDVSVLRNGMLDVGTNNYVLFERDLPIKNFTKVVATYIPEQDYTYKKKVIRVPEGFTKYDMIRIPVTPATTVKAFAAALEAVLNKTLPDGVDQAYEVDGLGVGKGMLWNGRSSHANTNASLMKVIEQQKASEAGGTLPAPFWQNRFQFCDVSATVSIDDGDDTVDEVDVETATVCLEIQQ

[3] = target: Sialic acid-binding Ig-like lectin 9 (Homo sapiens) (UniProt Q9Y336); assay: Hs-Siglec9 ALPHAscreen SOP 20170721; conditions: 10 µM
Trypanosoma cruzi = assay: Trypanosoma cruzi phosphomannomutase and mannose-1-phosphate guanylyltransferase assay; assay type: functional; conditions: 10 µM
[4] = target: T2, Arginase-2, mitochondrial (Homo sapiens) (UniProt P78540); assay: in vitro enzyme assay to detect the production of urea directly proportional to the activity of Arginase II; assay type: functional; conditions: 33.3 µM; note: in the data most compounds retested in dose-response had high values
T2 sequence (whole entry): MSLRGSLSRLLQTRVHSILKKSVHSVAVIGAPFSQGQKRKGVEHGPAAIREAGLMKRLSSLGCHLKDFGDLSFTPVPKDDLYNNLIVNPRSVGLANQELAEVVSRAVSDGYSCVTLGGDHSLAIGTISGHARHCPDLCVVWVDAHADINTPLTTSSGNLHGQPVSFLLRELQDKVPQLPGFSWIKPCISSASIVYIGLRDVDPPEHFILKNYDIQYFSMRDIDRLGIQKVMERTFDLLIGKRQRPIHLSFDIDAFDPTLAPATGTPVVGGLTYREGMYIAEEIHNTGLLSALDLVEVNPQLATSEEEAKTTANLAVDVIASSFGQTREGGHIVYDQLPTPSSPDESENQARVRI

[5] = target: T3, Proteasome subunit beta (Trypanosoma cruzi) (UniProt O96673); assay: Trypanosoma cruzi proteasome chymotrypsin-like activity (TcProtChymo) assay.; note: in the data most compounds retested in dose-response had high values; assay type: functional; conditions: 9.37 µM
T3 sequence (whole entry): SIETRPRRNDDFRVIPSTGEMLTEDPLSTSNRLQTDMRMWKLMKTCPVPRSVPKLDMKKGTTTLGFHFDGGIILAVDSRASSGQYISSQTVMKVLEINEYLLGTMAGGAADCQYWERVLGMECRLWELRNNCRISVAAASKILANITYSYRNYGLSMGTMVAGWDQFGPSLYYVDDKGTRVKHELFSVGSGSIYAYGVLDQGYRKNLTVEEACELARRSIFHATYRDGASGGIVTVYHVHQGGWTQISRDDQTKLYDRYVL

Homo sapiens = species on record: Homo sapiens; assay: To identify inhibition of the IFN signalling (Jak-Stat) pathway via expression of an eGFP reporter gene under the control of an IFN-stimulated response element (ISRE) containing MxA promoter.; assay type: functional; conditions: 30 µM
[6] = target: T4, Tyrosyl-tRNA synthetase, putative (Trypanosoma cruzi (strain CL Brener)) (UniProt Q4DSP6); assay: Trypanosoma cruzi tyrosyl tRNA synthetase (TcYRS) _High Tyrosine SOP; assay type: functional; conditions: 30 µM; note: in the data most compounds retested in dose-response had high values
T4 sequence (whole entry): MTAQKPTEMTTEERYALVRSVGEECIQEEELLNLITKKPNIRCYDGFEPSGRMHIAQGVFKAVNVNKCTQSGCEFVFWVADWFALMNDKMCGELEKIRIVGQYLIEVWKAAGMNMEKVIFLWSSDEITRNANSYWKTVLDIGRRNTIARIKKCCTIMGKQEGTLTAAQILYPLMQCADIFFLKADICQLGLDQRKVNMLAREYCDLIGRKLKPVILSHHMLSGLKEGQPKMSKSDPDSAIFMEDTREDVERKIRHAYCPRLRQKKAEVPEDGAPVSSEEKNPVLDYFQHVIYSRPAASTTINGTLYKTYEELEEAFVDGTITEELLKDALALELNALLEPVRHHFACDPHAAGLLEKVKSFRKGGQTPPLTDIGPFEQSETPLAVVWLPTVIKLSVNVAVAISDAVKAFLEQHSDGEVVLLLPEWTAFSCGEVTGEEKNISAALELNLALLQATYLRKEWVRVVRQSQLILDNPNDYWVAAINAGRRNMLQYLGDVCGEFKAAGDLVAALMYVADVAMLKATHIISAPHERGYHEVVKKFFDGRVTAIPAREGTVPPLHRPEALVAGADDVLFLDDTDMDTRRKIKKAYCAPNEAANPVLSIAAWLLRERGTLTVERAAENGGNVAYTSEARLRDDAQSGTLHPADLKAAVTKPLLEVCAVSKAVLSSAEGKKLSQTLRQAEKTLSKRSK

[7] = target: T4, Tyrosyl-tRNA synthetase, putative (Trypanosoma cruzi (strain CL Brener)); assay: Trypanosoma cruzi tyrosyl tRNA synthetase (TcYRS) SOP; assay type: functional; conditions: 30 µM
[8] = target: Chromo domain-containing protein 1 (Saccharomyces cerevisiae (strain ATCC 204508 / S288c) (Baker's yeast)) (UniProt P32657); assay: ScCHD-1 Enzyme Inhibition Assay; assay type: functional; conditions: 30 µM; note: in the data most compounds retested in dose-response had high values
Chain of Chromo domain-containing protein 1 (Saccharomyces cerevisiae (strain ATCC 204508 / S288c) (Baker's yeast)) (P32657 whole entry, the tested form may be a part): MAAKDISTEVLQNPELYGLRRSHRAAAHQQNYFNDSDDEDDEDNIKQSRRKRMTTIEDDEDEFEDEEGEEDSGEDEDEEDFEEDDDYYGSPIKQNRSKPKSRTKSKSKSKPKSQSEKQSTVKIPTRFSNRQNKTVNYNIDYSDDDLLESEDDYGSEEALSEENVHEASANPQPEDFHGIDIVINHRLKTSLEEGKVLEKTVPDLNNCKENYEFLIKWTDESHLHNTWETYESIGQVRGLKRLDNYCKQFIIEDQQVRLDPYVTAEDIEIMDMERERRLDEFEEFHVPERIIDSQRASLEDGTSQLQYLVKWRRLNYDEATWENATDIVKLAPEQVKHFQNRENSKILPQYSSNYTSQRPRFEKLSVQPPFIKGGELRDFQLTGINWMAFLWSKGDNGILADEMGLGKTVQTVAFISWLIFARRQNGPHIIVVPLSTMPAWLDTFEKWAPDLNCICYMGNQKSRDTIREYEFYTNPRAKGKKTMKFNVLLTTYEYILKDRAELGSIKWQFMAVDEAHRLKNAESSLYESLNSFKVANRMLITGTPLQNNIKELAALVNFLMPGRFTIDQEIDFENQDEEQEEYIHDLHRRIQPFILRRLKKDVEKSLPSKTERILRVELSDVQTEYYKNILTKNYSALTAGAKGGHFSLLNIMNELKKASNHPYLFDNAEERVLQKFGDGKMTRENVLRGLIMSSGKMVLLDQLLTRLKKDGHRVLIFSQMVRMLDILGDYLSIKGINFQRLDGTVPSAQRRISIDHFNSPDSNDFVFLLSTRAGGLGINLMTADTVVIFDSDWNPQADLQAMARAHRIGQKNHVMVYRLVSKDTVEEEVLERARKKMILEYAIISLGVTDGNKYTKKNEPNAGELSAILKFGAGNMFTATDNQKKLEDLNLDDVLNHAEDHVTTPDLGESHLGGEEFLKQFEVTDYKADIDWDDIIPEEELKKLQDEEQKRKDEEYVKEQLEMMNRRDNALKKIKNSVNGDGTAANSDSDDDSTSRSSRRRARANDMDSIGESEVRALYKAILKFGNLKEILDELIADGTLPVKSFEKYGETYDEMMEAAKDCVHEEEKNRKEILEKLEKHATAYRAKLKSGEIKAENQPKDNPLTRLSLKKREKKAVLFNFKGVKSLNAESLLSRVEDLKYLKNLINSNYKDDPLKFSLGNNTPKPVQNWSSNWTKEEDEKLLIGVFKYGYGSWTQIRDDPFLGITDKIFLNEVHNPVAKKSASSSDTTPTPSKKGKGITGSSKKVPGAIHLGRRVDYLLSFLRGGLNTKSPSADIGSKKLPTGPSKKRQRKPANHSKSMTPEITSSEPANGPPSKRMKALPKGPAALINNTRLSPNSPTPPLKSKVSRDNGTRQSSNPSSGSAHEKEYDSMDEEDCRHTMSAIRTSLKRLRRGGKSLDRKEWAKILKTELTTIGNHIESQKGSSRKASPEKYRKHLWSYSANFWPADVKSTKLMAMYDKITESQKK

Chain of Sialic acid-binding Ig-like lectin 9 (Homo sapiens) (Q9Y336 whole entry): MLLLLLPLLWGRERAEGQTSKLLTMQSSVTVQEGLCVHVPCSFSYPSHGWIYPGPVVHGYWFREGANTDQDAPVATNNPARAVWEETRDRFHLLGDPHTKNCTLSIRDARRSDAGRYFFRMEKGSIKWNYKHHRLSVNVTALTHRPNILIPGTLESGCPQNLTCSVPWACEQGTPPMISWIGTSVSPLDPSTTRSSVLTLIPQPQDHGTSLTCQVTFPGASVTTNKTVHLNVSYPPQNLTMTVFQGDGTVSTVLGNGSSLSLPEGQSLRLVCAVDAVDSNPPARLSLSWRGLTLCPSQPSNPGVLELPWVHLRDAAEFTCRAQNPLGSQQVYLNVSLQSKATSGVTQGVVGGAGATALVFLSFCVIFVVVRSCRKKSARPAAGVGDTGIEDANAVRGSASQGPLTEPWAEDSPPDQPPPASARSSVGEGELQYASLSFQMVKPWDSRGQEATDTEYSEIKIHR
Chain of Protein translocase subunit SecA (Escherichia coli (strain K12)) (P10408 whole entry): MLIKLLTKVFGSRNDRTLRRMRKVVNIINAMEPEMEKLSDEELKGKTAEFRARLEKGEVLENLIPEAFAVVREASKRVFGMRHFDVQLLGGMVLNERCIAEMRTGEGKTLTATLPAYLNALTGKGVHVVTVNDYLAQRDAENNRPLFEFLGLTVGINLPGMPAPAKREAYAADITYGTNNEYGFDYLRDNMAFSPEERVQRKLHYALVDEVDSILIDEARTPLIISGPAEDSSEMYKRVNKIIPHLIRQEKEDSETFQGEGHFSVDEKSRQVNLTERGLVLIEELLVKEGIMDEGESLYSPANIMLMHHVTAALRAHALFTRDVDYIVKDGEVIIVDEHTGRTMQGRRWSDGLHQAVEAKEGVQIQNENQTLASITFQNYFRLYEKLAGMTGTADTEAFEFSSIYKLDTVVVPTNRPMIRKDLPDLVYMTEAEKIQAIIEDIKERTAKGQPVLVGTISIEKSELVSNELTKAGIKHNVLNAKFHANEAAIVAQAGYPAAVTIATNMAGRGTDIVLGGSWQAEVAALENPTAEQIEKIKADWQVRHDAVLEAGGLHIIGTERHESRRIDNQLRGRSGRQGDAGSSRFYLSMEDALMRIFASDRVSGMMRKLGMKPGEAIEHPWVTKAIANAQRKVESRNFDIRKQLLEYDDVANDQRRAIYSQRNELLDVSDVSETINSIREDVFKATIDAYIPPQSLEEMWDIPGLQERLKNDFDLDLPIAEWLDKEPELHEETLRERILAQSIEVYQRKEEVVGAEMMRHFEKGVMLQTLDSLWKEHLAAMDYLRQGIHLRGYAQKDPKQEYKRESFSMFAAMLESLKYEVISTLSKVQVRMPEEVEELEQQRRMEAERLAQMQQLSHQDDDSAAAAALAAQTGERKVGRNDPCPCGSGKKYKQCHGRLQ

| SMILES | Percent Effect [1] [%] | Percent Effect [2] [%] | Percent Effect [3] [%] | Percent Effect (Trypanosoma cruzi) [%] | Percent Effect [4] [%] | Percent Effect [5] [%] | Percent Effect (Homo sapiens) [%] | Percent Effect [6] [%] | Percent Effect [7] [%] | Percent Effect [8] [%] |
| --- | --- | --- | --- | --- | --- | --- | --- | --- | --- | --- |
| CC(C)c1nccn1-c1cccc(C2CCCN2S(=O)(=O)N(C)C)n1 (stereo not given) | 1.33 | -17.3 | -5.7 | -2.76 | -1.77 | 14.8 | 39.9 | 4.23 | 10 | -18 |
| CCO[C@H]1CO[C@@]2(CCCN(S(=O)(=O)c3ccccc3)C2)C1 | -1.1 | 24.7 | -3.22 | -3.02 | 11.3 | 17.7 | 10.2 | 2.63 | 0 | 6.62 |
| COc1ncccc1NC(=O)c1cccc(C)n1 | 3.56 | 15.4 | -4.18 | 1.41 | 2.05 | 4.18 | 7.05 | 9.09 | 25.3 | -8.29 |
| NC(=O)c1cc(C2CCCN(CCc3ccccn3)C2)n[nH]1 (stereo not given) | -0.145 | -12.8 | -3.53 | 3.29 | 4.1 | -3.67 | 2.63 | 3.35 | -1.21 | -1.37 |
| Cn1cc(CN2CCC3(CCCN3S(C)(=O)=O)CC2)cn1 | -3.77 | -1.3 | -1.55 | -5.36 | -0.81 | 1.15 | 1.96 | -2.63 | -25.6 | -1.37 |
| CS(=O)(=O)NCc1cc2n(n1)CCCN(Cc1nc3ccccc3[nH]1)C2 | -9.74 | 2.7 | 1.38 | -1.46 | 3.85 | 6.16 | -1.07 | 6.92 | 9.76 | 3.52 |
| CCC(NC(N)=O)c1ccccc1OCC(=O)N1CCCC1 (stereo not given) | -1.4 | 10.3 | -13.8 | -4.41 | -4.92 | 9.81 | 16.9 | 5.26 | 18.1 | -6 |
| O=C(c1ccco1)N1CCC2(CC1)C(=O)NCCN2CC1CC1 | -7.74 | 1.3 | -3.06 | -8.08 | -4.05 | 15.1 | 8.56 | 1.58 | -2.56 | -1.19 |
| Cc1ccc(N2CCC3(CCCN(C(=O)c4cccnc4)C3)C2)nn1 (stereo not given) | -10.1 | 1.3 | 11 | -3.41 | 0.405 | 16.1 | 2.17 | 0.526 | -10.3 | 0.442 |
| Cc1cnn(CC2CN(CC(=O)NCCc3cccs3)CCO2)c1 (stereo not given) | -3.45 | 0 | 6.55 | -4.62 | 0.887 | 3.48 | 9.62 | 4.74 | -2.56 | -0.407 |
| CN(C)[C@@H]1CN(Cc2ccoc2)C[C@@H]2CCCO[C@@H]21 | 0.454 | -11.7 | 0.192 | -1.46 | -1.62 | 5.74 | -2.15 | 0.526 | -2.56 | -1.39 |
| CC(C)(C)c1nnc(CN2CCn3c(nnc3C3CC3)C2)o1 | -1.7 | -2.67 | 0.00454 | -2.21 | 0.444 | 3.14 | 13.2 | 0.526 | 2.56 | 9.52 |
| OC(CNCCn1cccn1)c1ccc2c(c1)OCCO2 (stereo not given) | -5.4 | 13.3 | 10.3 | 1 | 0 | 4.83 | -2.77 | 4.74 | 10.3 | -13.4 |
| Cc1ccc(CN2CCC(c3nnc(CN4CCCCC4)n3C)CC2)o1 | -5.23 | 0 | 2.13 | -0.873 | -0.35 | 5.99 | 1.11 | 1.6 | 4.88 | 3.06 |
| O=C(Nc1cccnc1)[C@H]1C[C@H]2OCC[C@H]2N(C(=O)c2ccsc2)C1 | -4.32 | 11.7 | 13 | 4.58 | 17 | 10.5 | -7.28 | 4.74 | 12.8 | 18.5 |
| O=S(=O)(CCCN1CCCC1Cn1cccn1)c1ccccc1 (stereo not given) | -5.34 | 7.79 | 19.1 | -2.24 | -0.205 | 7.19 | 2.19 | 6.86 | 16.5 | -5.4 |
| O=C(NCCCN1CCc2ccccc2C1)c1cccnc1O | -1.75 | 10.7 | 3.3 | -0.803 | 2.22 | 2.8 | 4.99 | 2.63 | 10.3 | -11.3 |
| c1cnn(CC2CCCN2Cc2nc(-c3ccoc3)no2)c1 (stereo not given) | -4.7 | 5.33 | 2.88 | 3.41 | -4.88 | 10.3 | -9.56 | 4.74 | 7.69 | -12.5 |
| CN1CC(=O)N(c2ccsc2)CC12CCN(C(=O)c1ccccc1)C2 (stereo not given) | -4.65 | 11.7 | -6.87 | -3.99 | 3.64 | 12.6 | -10.9 | 5.79 | 7.69 | 1.01 |
| Cc1nc([C@@H]2C[C@@H]3CCN(C(=O)Cc4ccsc4)C[C@H]3O2)no1 | -3.1 | -1.3 | -5.06 | -3.21 | -1.62 | 10.5 | -23.3 | -1.58 | 0 | -2.29 |
| Cc1ncc2c(n1)CN(Cc1nc3ccccc3o1)CC2 | -2.9 | 8 | 3.11 | 4.02 | -2.22 | 3.31 | -20.5 | 25.8 | 28.2 | -12.9 |
| Cc1ccccc1N1CCN(C(=O)c2ccc[nH]2)C(C)C1 (stereo not given) | -7.84 | 2.7 | 33.4 | 5.92 | -2.45 | 9.25 | 27.5 | 1.6 | 9.76 | -1.74 |
| CCOc1ccc(Cl)c(C(=O)NCc2ccc(C(=O)NC)cc2)n1 | -5.52 | 15.4 | -5.92 | 4.79 | 4.92 | 8.62 | 9.74 | 5.26 | 20.5 | 0.666 |
